In PubChem BioAssay AID1159580 (chemical genetic matrix, 2015):
Several values for one entry are separate records, joined by “and”; a condition that tells them apart may be missing. Equal entries are not always repeated. Screen size: about 5,500 compounds; about 2,000 (36%) were called active. Not shown: some 18% with an inconclusive outcome. Rule as the data show it: active = normalized growth mostly below about 0.91 (no sharp cut-off); inconclusive = no clear call, values can overlap the other calls; inactive = mostly above about 0.92. This is one part of the list.

Assay: chemical genetic growth profiling, strain panel (AID 1159580);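 also: tested at 20 µM; growth read once vehicle control cultures reached saturation at 30 °C; 1 = growth at the plate median or of vehicle wells; lower values mean less growth of the strain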
Details: S. cerevisiae deletion strains, growth OD

Measured: normalized growth

C=CCC1(C(C)CCC)C(=O)N=C(S)NC1=O (stereo unspecified)
inactive: locus YAL013W, strain DEP1, hits give low values 0.989 | locus YAL021C, strain ccr4, hits give low values 0.989 | locus YAL026C, strain drs2, hits give low values 1 | locus YAL030W, strain snc1, hits give low values 0.984 | locus YBL061C, strain skt5, hits give low values 0.975 | locus YBR009C, strain hhf1, hits give low values 1.01 | locus YBR021W, strain FUR4, hits give low values 0.982 | locus YBR023C, strain chs3, hits give low values 0.986 | locus YBR171W, strain sec66, hits give low values 0.949 | locus YBR229C, strain ROT2, hits give low values 0.994 | locus YBR231C, strain swc5, hits give low values 0.976 | locus YBR279W, strain paf1, hits give low values 0.998 | locus YCL011C, strain gbp2, hits give low values 0.974 | locus YCL016C, strain dcc1, hits give low values 1 | locus YCL029C, strain bik1, hits give low values 0.981 | locus YCL061C, strain MRC1, hits give low values 0.982 | locus YCL069W, strain vba3, hits give low values 0.99 | locus YCR088W, strain abp1, hits give low values 0.967 | locus YDL005C, strain med2, hits give low values 0.937 | locus YDL035C, strain GPR1, hits give low values 0.985 | locus YDL040C, strain nat1, hits give low values 0.973 | locus YDL074C, strain BRE1, hits give low values 1.06 | locus YDL101C, strain DUN1, hits give low values 0.979 | locus YDL134C, strain PPH21, hits give low values 0.997 | locus YDL185W, strain tfp1, hits give low values 0.958 | locus YDL192W, strain arf1, hits give low values 0.976 | locus YDR001C, strain nth1, hits give low values 0.949 | locus YDR069C, strain doa4, hits give low values 0.949 | locus YDR101C, strain arx1, hits give low values 0.988 | locus YDR137W, strain rgp1, hits give low values 0.919 | locus YDR150W, strain NUM1, hits give low values 0.994 | locus YDR159W, strain sac3, hits give low values 0.952 | locus YDR162C, strain NBP2, hits give low values 1.01 | locus YDR195W, strain ref2 0.885 | locus YDR297W, strain sur2, hits give low values 0.983 | locus YDR318W, strain mcm21, hits give low values 0.986 | locus YDR334W, strain swr1, hits give low values 0.938 | locus YDR335W, strain msn5, hits give low values 0.964 | locus YDR388W, hits give low values 0.986 | locus YDR392W, strain spt3, hits give low values 1.01 | locus YDR502C, strain sam2, hits give low values 1 | locus YEL003W, strain gim4, hits give low values 0.979 | locus YEL037C, strain rad23, hits give low values 0.974 | locus YEL061C, strain CIN8 (second series), hits give low values 0.968 | locus YEL061C, strain CIN8, hits give low values 0.988 | locus YER015W, strain faa2, hits give low values 0.957 | locus YER016W, strain bim1, hits give low values 0.987 | locus YER110C, hits give low values 0.981 | locus YER111C, strain swi4, hits give low values 0.989 | locus YER155C, strain BEM2 (second series), hits give low values 0.928 | locus YER155C, strain BEM2, hits give low values 0.988 | locus YER167W, strain BCK2, hits give low values 0.961 | locus YFR010W, strain ubp6, hits give low values 0.952 | locus YGL078C, strain dbp3, hits give low values 0.986 | locus YGL086W, strain mad1, hits give low values 0.975 | locus YGL167C, strain pmr1, hits give low values 0.962 | locus YGL173C, strain kem1, hits give low values 0.999 | locus YGL227W, strain vid30, hits give low values 0.954 | locus YGL240W, strain doc1, hits give low values 0.944 | locus YGL248W, strain PDE1, hits give low values 1 | locus YGL253W, strain hxk2, hits give low values 0.969 | locus YGR078C, strain PAC10, hits give low values 1.02 | locus YGR135W, strain pre9, hits give low values 1.02 | locus YGR229C, strain SMI1, hits give low values 1.02 | locus YGR252W, strain gcn5, hits give low values 1.03 | locus YHR013C, strain ard1, hits give low values 0.964 | locus YHR027C, strain rpn1, hits give low values 0.977 | locus YHR030C, strain SLT2, hits give low values 0.976 and 0.982 | locus YHR079C, strain IRE1 (second series), hits give low values 0.987 | locus YHR079C, strain IRE1, hits give low values 0.979 | locus YHR094C, strain hxt1, hits give low values 0.968 | locus YHR129C, strain ARP1, hits give low values 1 | locus YHR142W, strain chs7, hits give low values 0.996 | locus YHR200W, strain rpn10, hits give low values 0.965 | locus YIL066C, strain RNR3, hits give low values 0.999 | locus YIL073C, strain SPO22, hits give low values 0.934 | locus YIL125W, strain kgd1, hits give low values 0.982 | locus YIR030C, strain dcg1, hits give low values 0.978 | locus YJL092W, strain hpr5, hits give low values 0.985 | locus YJL095W, strain BCK1 (second series), hits give low values 0.975 | locus YJL095W, strain BCK1, hits give low values 1.07 and 0.994 | locus YJL115W, strain asf1, hits give low values 0.952 | locus YJL129C, strain trk1, hits give low values 0.928 | locus YJL134W, strain LCB3, hits give low values 0.979 | locus YJL154C, strain vps35, hits give low values 0.965 | locus YJL164C, strain tpk1, hits give low values 1.01 | locus YJL166W, strain qcr8, hits give low values 0.969 | locus YJL168C, strain set2, hits give low values 0.983 | locus YJL187C, strain SWE1 (second series), hits give low values 1.01 | locus YJR043C, strain POL32, hits give low values 0.978 | locus YJR066W, strain TOR1, hits give low values 0.959
